Among the data in PubChem BioAssay (NCI) are growth inhibition values, retold here.

This is part of a sample that, as a whole, favours compounds with a hit. Of some 79,000 tested, about 15% had one in any assay. Activity calls are given as the source filed them. Cut-off read from the data, not from the text of the source: active = growth inhibition above about 70%; inactive = the rest.

The assay in a line: NCI Yeast Anticancer Drug Screen. Data for the mlh1 rad18 strain (AID 175). To be noted: S. cerevisiae mlh1 rad18 strain growth inhibition; at 5.0 µM (retest, dose inferred, filed as 0.5); active compounds read high. In a few lines: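 Steps: expose repair-defective yeast to compound; measure growth; express inhibition against vehicle-treated controls.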
`Clc1ccccc1C#[C][Hg][C]#Cc1ccccc1Cl`: the growth inhibition was 5% (inactive).
Under `CC12CCC3C(CC=C4CC(SC(=N)N)CCC43C)C1CCC2=O` (stereo not drawn) stands 8% (inactive).
For the compound `COc1ccccc1/C=C/[N+](=O)[O-]`, the growth inhibition was 96% (active).
Consider `ClC(CN1CCCCC1)C(Cl)c1ccccc1` (stereo not drawn), for which the growth inhibition was 16% (inactive).
For `CCC[CH2][Sn]1([CH2]CCC)[O]CC(CN2CCCCC2)[O]1` (stereo not drawn), the growth inhibition was 30% (inactive).
Regarding `COC1OC(CO)C(O)C(O)[CH]1[Hg][Cl]` (stereo not drawn), the growth inhibition is 99% (active).
As for `ClC1=C(Cl)C2(Cl)C(Cl)CC1(Cl)C2(Cl)Cl` (stereo not drawn), the growth inhibition is 14% (inactive).
As for `[Hg][c]1ccccc1`, the growth inhibition was 99% (active).
Under `O=[N+]([O-])c1cccc(SC(Cl)(Cl)Cl)c1` stands 45% (inactive).
As to `CC1=C(O)C(=O)C=C2C1=CC=C1[C@@]2(C)CC[C@@]2(C)[C@@H]3C[C@](C)(C(=O)O)CC[C@]3(C)CC[C@]12C`, the growth inhibition was 74% (active).
Under `CCC[CH2][Sn]1([CH2]CCC)[O]C2C(O)OC(CO)C(O)C2[O]1` (stereo not drawn) stands 81% (active).
Under `O=[As]c1ccccc1O` (stereo not drawn) stands -1% (inactive); under `CC[PH+](CC)CC.[Cl][Au]`, 94% (active).
